Here are results for 10 compounds from PubChem BioAssay (NCATS).

Calls of active or inactive are those of the source. Calls come from the whole dose curve; as a rule, active = well fitted curve in the direction sought with a large enough effect; inconclusive = small, poorly fitted or top-dose-only effect, or another doubt; inactive = no such curve, though single readings can be large or run the other way.

This test can be described thus: qHTS for compounds that reverse cellular toxicity of Amyloid beta (A-beta) peptide in yeast: LOPAC Validation Assay (AID 720559). The note with it: yeast expressing A-beta; series mostly up to 46.1 µM. From the text: The A-beta peptide is produced by the processing of the amyloid precursor protein (APP) by two proteases, beta and gamma secretases. […] A-beta42 is regarded as the most amyloidogenic form due to its hydrophobicity; however, precisely how A-beta42 induces neurotoxicity is unclear. To understand further this biology and its potential therapeutic implications for human neurodegenerative disease, a quantitative high-throughput screen for compounds that reverse the cellular toxicity of the A-beta peptide was developed.
A yeast based screen was used because it recapitulates the salient feature of protein mis-folding disorder accurately. This cell-based phenotypic screen provides a significant, unbiased advantage by letting the compounds and models inform us which proteins or pathways are most relevant. The ideal chemical candidates would therefore have activity in both our primary yeast and secondary neuronal toxicity assays, as well as in mouse models. They will be valuable tools for dissecting diverse protein homeostasis pathologies and could potentially become the focus for future pre-clinical development. For this […] assay, inhibition of A-beta rescues the toxic effect in the yeast cell, resulting in increase of signals.
NIH Chemical Genomics Center [NCGC]
NIH Molecular Libraries Probe Centers Network [MLPCN]
Assay Submitter (PI): Susan Lindquist, Whitehead Institute, Massachusetts Institute of Technology
[1] Vassar R,et al (1999). Beta-secretase cleavage of Alzheimer's amyloid precursor protein by the transmembrane aspartic protease BACE. Science. 286: 735-741.
[2] Yan R, et al (1999). Membrane-anchored aspartyl protease with Alzheimer's disease beta-secretase activity. Nature.
Two and a half microliter / well of yeast growth medium were dispensed in a 1536 assay plate. Compounds were pinned using the Kalypsys robotic system followed by addition of 2.5 uL / well yeast solution. The assay plates were incubated at 30 C. After 48 hr, the absorbance signal at 600 nm was obtained using the PerkinElmer ViewLux plate reader to assess yeast growth. The data was normalized to the positive control of an equimolar mixture of ferric chloride (FeCl3) and clioquinol and to the negative control DMSO.
On the technique in general: Quantitative high-throughput screening tests each substance at several concentrations.
Turning to `O=C1c2ccccc2C(=O)c2c(NCCc3ccc(O)cc3)ccc(NCCc3ccc(O)cc3)c21`, the result was inactive.
With `CN1C2CCCC1CC(NC(=O)c1nn(C)c3ccccc13)C2` (stereo not given) the entry was “inactive”.
To `CCc1ccc(/C=C2/SC(=S)NC2=O)cc1` belongs “inactive”.
For `Nc1c(S(=O)(=O)O)cc(Nc2ccc(Nc3nc(Cl)nc(Nc4ccc(S(=O)(=O)O)cc4)n3)c(S(=O)(=O)O)c2)c2c1C(=O)c1ccccc1C2=O`, the result was inactive.
With `Cc1cccc(/C=C/c2ccccc2)n1` the entry was “inactive”; with `Oc1cc2c(c(Cl)c1O)CCNCC2c1ccccc1` (stereo not given), “inactive”; with `O=Nc1c(-c2c(O)[nH]c3ccccc23)[nH]c2ccccc12`, “inactive”.
For the compound `CC[N+](CC)(CC)CC`, the compound was classed as inactive.
On to `N#C/C(=C\c1ccc(O)c(O)c1)C(=O)Nc1ccccc1`, for which the result was inactive.
Take `C[C@H](Cc1ccccc1)Nc1ncnc2c1ncn2[C@@H]1O[C@H](CO)[C@@H](O)[C@H]1O`: the compound was called inactive.
